Experimental data published in PubChem BioAssay AID743279 (National Center for Advancing Translational Sciences (NCATS), 2014).
Out of some 360,000 compounds screened, about 17,000 (4.7%) were called active. Not shown: some 5% with an inconclusive outcome. This excerpt belongs to a sample that is enriched for actives. Values without a mark were called inactive. Rule as the data show it: active = activity change below about -50%; inconclusive = mostly about -30% to -49%; inactive = weaker than that.

Assay: qHTS for Inhibitors of Inflammasome Signaling: IL-1-beta AlphaLISA Primary Screen
Conditions: THP-1 LPS/ATP IL-1B secretion, 16 h; at 57.5 µM, active compounds read low
In short: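 Secreted IL-1B measured by AlphaLISA bead assay after 16 h compound exposure of THP-1 cells; compounds (final up to 57.5 uM) added 1 h before LPS (250 ng/mL) and ATP (1.25 mM) stimulation; lower signal means less secretion.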
% is scaled to controls: 0 for no effect and ±100 for the full control effect.

| Structure (SMILES) | activity change |
| --- | --- |
| Nc1[nH]c(C(=O)c2ccccc2)c(-c2ccncc2)c1C(=O)NCc1cccc2ccccc12 | 7.69% |
| CC(C)C(NC(=O)c1c(F)cccc1F)C(=O)NCc1ccncc1 (stereo not given) | 4.1% |
| O=S(=O)(Nc1cc(Cl)ccc1N1CCOCC1)c1ccccc1Cl | -27.8% |
| CCOC1=C2CN(S(=O)(=O)c3ccc(C)cc3)[C@H](c3cccs3)C[C@H]2[C@H]2C(=O)N(c3ccccc3)C(=O)[C@H]2C1 | 91.6% |
| COC(=O)c1ccc2nc(-c3ccc(C)cc3)c(Cc3ccc(OC)cc3C)n2c1 | 16% |
| O=C(NN=Cc1ccc2c(c1)CCC2)c1ccccc1O | -24.6% |
| Cc1cc2cc3n(c2nn1)N=C(Cl)CC3 | -81.1% (active) |
| Cc1nc(N2CCC(C)CC2)c2c(C)c(C(=O)Nc3cc(F)ccc3C)sc2n1 | -93.6% (active) |
| Cc1cccc(N2C(=O)c3ccc(C(=O)Nc4cccc(C(=O)O)c4)cc3C2=O)c1 | 10.8% |
| CS(=O)(=O)N1CCN(c2ccc(C(=O)NC3C4CC5CC(C4)CC3C5)cc2[N+](=O)[O-])CC1 (stereo not given) | 5.99% |
| CC(=O)Nc1ccc(NC(=O)COC(=O)c2ccccc2C(=O)c2ccccc2)cc1 | -29.6% |
| Brc1ccc2nc(N3CCCC3)sc2c1 | 32.8% |
| Fc1cccc(Cc2c(-c3cccc(Cl)c3)nc3ccc(Br)cn23)c1 | 88.1% |
| C#CCN(C[C@@H]1[C@@H](OC(=O)NC2CC2)[C@@H](OC(=O)NC2CC2)Cn2c(=O)ccc(=O)n21)S(=O)(=O)c1ccc(C)cc1 | -84.6% (active) |
| CCOc1cc2[nH]c(=S)n(Cc3ccc(C(=O)N4CCN(C)CC4)cc3)c(=O)c2cc1OCC | -53.6% (active) |
| Cc1ccccc1N1CCN(C(=O)c2cccnc2)CC1 | -6.96% |
| CCN(CC(=O)Nc1c(F)cccc1F)C(=O)c1ccc(-c2ccc(C(C)=O)cc2)o1 | -9.45% |
| Cc1ccc(NC(=O)c2cc(-c3ccccc3O)n[nH]2)cc1C | -6.84% |
| CCCn1c(=N)n(CC(=O)c2ccc(Cl)c(Cl)c2)c2ccccc21 | -91.6% (active) |
| O=C(CSc1nc2cccc(F)c2c(=O)n1-c1ccccc1)Nc1ccc2c(c1)CCC2 | 0% |
| C=CCNc1cnn(-c2ccc(C)cc2)c(=O)c1Cl | -16.2% |
| CCOC(=O)c1oc2c(CN3CCN(C)CC3)c(O)ccc2c(=O)c1-c1ccc(Br)cc1 | 2.61% |
| COc1ccc(Cn2nnc3c(=O)[nH]c(C4CCN(C(=O)c5ccccc5Cl)CC4)nc32)cc1 | 0% |

| Structure (SMILES) | activity change |
| --- | --- |
| O=C1NC(=O)C(CCc2ccccc2)(c2ccccc2)N1 (stereo not given) | -4.4% |
| Cc1nc(CN2CCN(C(=O)CCc3nnc(Cc4c[nH]c5ccccc45)o3)CC2)cs1 | 21.5% |
| COc1cccc(-c2ccc3c(c2)N(Cc2ccccc2OC)C(=O)C(C)S3)c1 (stereo not given) | 43.9% |
| C[C@@H]1CN([C@H](C)CO)C(=O)c2cc(Br)cnc2O[C@@H]1CN(C)Cc1cncnc1 | -0.234% |
| O=C1CCCC2=C1C(c1ccccc1)n1c(s/c(=C/c3cccc(F)c3)c1=O)=N2 (stereo not given) | 2.6% |
| CCC(C(=O)NC(C)(C)C)n1c(-c2ccccc2)nc2ccccc21 (stereo not given) | 3.76% |
| CCCCCNC(=O)C(c1ccc(OC)cc1)n1c(=O)c(-c2ccccc2)nc2ccccc21 (stereo not given) | -10.4% |
| O=C(Nc1ccc(Cl)cc1)Nc1nnc(/C=C/c2ccccc2)s1 | 11.5% |
| Nc1nc(NCCCN2CCOCC2)nc(Nc2ccccc2)c1[N+](=O)[O-] | -59.1% (active) |
| O=C(c1ccc(Cl)c([N+](=O)[O-])c1)N1CCN(c2ccccc2)CC1 | -26.9% |
| COC(=O)C(NC(=O)c1ccc(OC)cc1)(Nc1ncc(S(=O)(=O)c2ccc([N+](=O)[O-])cc2)s1)C(F)(F)F (stereo not given) | -99.1% (active) |
| CCCNC(=O)C1(C)CCN(C(=O)c2ccc(F)cc2Cl)C1 (stereo not given) | 16.4% |
| O=C(NCCOc1ccccc1Cl)C(=O)Nc1ccccc1 | inactive |
| Cc1cc(C)c(NC(=O)CSc2nc3ccncc3[nH]2)c(C)c1 | -69.3% (active) |
| CN(C)c1ccc(Nc2c3c4c(cccc4n(C)c2=O)C(=O)c2ccccc2-3)cc1 | -11.1% |
| CCCCC[C@H](C)N1C[C@@H](COCc2ccccc2)Oc2cc(N3CCC[C@@H]3CO)ccc2S1(=O)=O | 0.594% |
| Cc1onc(-c2ccccc2)c1-c1nnc(COC(=O)c2ccc(N(C)C)cc2)o1 | 21.8% |
| COc1ccc(NC(=O)N2CCC(Cc3ccccc3)CC2)cc1 | -50.3% (active) |
| O=[N+]([O-])c1ccccc1/C=C/CN1CCC(O)CC1 | 7.25% |
| Cc1ccc(CN2CC(N3CCC(Cc4ccccc4)CC3)CS2(=O)=O)cc1 (stereo not given) | -19.7% |
| O=C(NCc1ccccc1)c1onc(CSc2ccncc2)c1C(=O)NCc1ccccc1 | 39.9% |
| N#Cc1ccc(/C=C2\CCn3c2nc2cc(C(=O)O)ccc2c3=O)cc1 | -13.5% |
